# Screens as filed in PubChem BioAssay.
# Many of the other results were omitted from the sample, so hits are more common in it than they were.
# Cycloheximide cs = Cycloheximide Counterscreen for Small Molecule Inhibitors of Shiga Toxin; cell reporter, cycloheximide protein synthesis inhibition counterscreen; max response, %; 300,000 compounds, 12% hits; AID 2314, 2010; in the data active = max response mostly above about 13%, no sharp cut-off; inactive = mostly below about 14%; note: read at 38.3 µM for the half of the compounds with a filed dose; 0% is about no effect
# LASV entry inh = qHTS for Inhibitors of binding or entry into cells for Lassa Virus. Lassa virus pseudotype entry inhibition, cell reporter. Potency, µM (top dose mostly 37.9 µM), inactives show top-dose activity change, negative = inhibition, hits mostly inhibitors. 300,000 compounds, 1.2% hits. AID 540256, 2011; calls by dose curve; tested in HEK293 cells; note: potency is the fitted concentration of half-maximal effect; % is set by controls: 0 for no effect and ±100 for the full control effect; nearly all actives have a fitted effect of over 50% in size
# Shiga inhibitor = A qHTS for Small Molecule Inhibitors of Shiga Toxin; Vero cells, Shiga toxin protein synthesis inhibition reporter; 290,000 compounds, 9.2% hits; inhibition, % at 38.7 µM; AID 2315, 2010; in the data active = inhibition mostly above about 28%, no sharp cut-off; inactive = mostly below about 43%; note: 0% is about no effect
# AMA1-RON2 inh = qHTS for Inhibitors of AMA1-RON; Towards Development of Antimalarial Drug Lead: Primary Screen | Plasmodium falciparum AMA1 (3D7) - RON2 peptide interaction | AlphaScreen AMA1-biotinylated RON2 peptide binding | Potency, µM (titrated, usually from 58.2 µM), without a hit: top-dose activity change, negative = inhibition, hits mostly inhibitors | 360,000 compounds, 0.2% hits; active = well fitted inhibition curve with a large enough effect; inconclusive = small, poorly fitted or top-dose-only effect; inactive = no such curve, though single readings can be large or run the other way;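 note: potency is the fitted concentration of half-maximal effect; 0% = vehicle wells and -100% = peptide control; nearly all actives have a fitted effect of over 45% in size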
#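 AMA1 (3D7) with his tag at 25 nM final met compounds first, then biotinylated RON2 peptide at 25 nM; detection used donor plus acceptor beads, 10 µg/mL apiece, read by AlphaScreen after 30 min at room temperature.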
# MARV entry inh = qHTS for inhibitors of binding or entry into cells for Marburg Virus; Marburg virus pseudotyped entry inhibition, cell reporter; Potency, µM (highest dose often 37.8 µM), without a hit: top-dose activity change, negative = inhibition, hits mostly inhibitors; 300,000 compounds, 1.8% hits; calls by dose curve; tested in HEK293 cells; note: potency is the fitted concentration of half-maximal effect; % is set by controls: 0 for no effect and ±100 for the full control effect
# * = called active by the depositor; ? = inconclusive; nt = not tested or not shown; [ ] = another dose, or the depositor's remark.
SMILES,Cycloheximide cs,LASV entry inh,Shiga inhibitor,AMA1-RON2 inh,MARV entry inh
O=C(CNS(=O)(=O)c1cccs1)N1CCN(c2ccccc2F)CC1,35*,10%[46.1 µM],71*,-7%,-2%[46.1 µM]
S=C(Nc1ccc(Cl)c(Cl)c1)NC1CCN(Cc2ccccc2)CC1,-7,?,-7,-8%,?
CC(C)CCOc1ccc(C(=O)NCCC(=O)N2CCOCC2)cc1,18*,29%,41*,-13%,22%
COc1nc(C)ccc1-c1noc(-c2cccs2)n1,58*,-29%,140*,18%,11µM*
CCOc1ccc(C(=O)NCc2ccccn2)cc1,11,-2%,7,57%,-3%
COc1cccc(C2CC(=O)Nc3c2c(=O)[nH]c2ncnn32)c1OC (centres undefined),nt,-5%[46.1 µM],nt,nt,2%[46.1 µM]
CCc1ccc2nc(N3CCC(C(=O)N4CCC5(CC4)OCCO5)CC3)sc2c1,58*,-26%[46.1 µM],131*,4%,-26%[46.1 µM]
Nc1ccccc1-c1nnc(SCC(=O)Nc2ccccc2OC(F)F)[nH]c1=O,nt,-10%,nt,-2%,23%
O=c1c2oc3ccccc3c2[nH]c(=S)n1-c1ccccc1,1,-5%,14,72%,-1%
C=CC[C@@H]1C=C[C@H](ON=C[C@@H](C)[C@H](OCc2ccccc2)C(C)C)[C@H](CO)O1,nt,?,nt,nt,-10%[14.2 µM]
O=C(COc1ccc(F)cc1Br)NCc1ccccn1,48*,11%,61*,85%,3%
C=CCc1cc(Cl)ccc1OCCCNC(C)CC (centres undefined),-6,?,-12,2%,2.9µM*
O=C(NCCCc1ccccc1)[C@@H]1Cc2ccccc2CN1,-1,10%[46.1 µM],-6,0%,?
O=C(NCCc1ccccc1)c1cc(-c2ccc3c(c2)OCO3)on1,-3,0%,0,0%,17%
Cc1cc(-c2nc3cc(F)ccc3s2)ccc1N,nt,2.2µM*,nt,23%,7.1µM*
COC(=O)c1ccc(-c2nc(-c3cccs3)no2)cc1,40*,nt,65*,8%,nt
O=C(NCC(=O)N1CCCC(C(F)(F)F)C1)c1ccc2ccccc2c1 (centres undefined),nt,7%,nt,-5%,4%[46.1 µM]
CCc1nc2nc(C)c(NS(=O)(=O)c3ccc(C(C)(C)C)cc3)c(=O)n2[nH]1,nt,15%[46.1 µM],nt,nt,-4%[46.1 µM]
CC(=O)c1cc2c(cc1NC(=O)CCc1ccccc1)OCO2,24*,16%,4,72%,19%[46.1 µM]
COc1ccc(CN(C)C(=O)C2CCN(C(=O)Nc3ccccc3)CC2)cc1,nt,-13%,nt,12%,?
Cc1cccc2cc3c(NC(=O)C(C)(C)C)nn(CC(C)C)c3nc12,-3,11%,-4,127%,?
O=C(Nc1sc2c(c1C(=O)O)CCCC2)c1ccccc1Cl,4,?,nt,-1%,?
N/C(=N\O)c1ccc(NC(=O)c2cccs2)cc1,58*,28%,109*,-9%,?
CCOC(=O)N/N=C(C)/C=C/c1ccco1,21*,?,31,-17%,?
O=C(Nc1nnc(C23CC4CC(CC(C4)C2)C3)s1)c1ccco1,35*,?,53*,-13%,20%[46.1 µM]
SMILES,Cycloheximide cs,LASV entry inh,Shiga inhibitor,AMA1-RON2 inh,MARV entry inh
O=C(Cn1ccc2ccccc2c1=O)NCCC(=O)Nc1ccc2c(c1)OCCO2,23*,0%,38,12%,-1%
C=CCOC(=O)C1=C[C@H](C2CCCCC2)C[C@H](OCc2ccc(CO)cc2)O1,nt,nt,nt,3%,nt
COc1ccc2oc(C(=O)CCC(=O)O)c(N)c2c1,0,nt,-3,37%,nt
Cc1ccc2[nH]c3nc(SCCN4CCOCC4)nnc3c2c1,28*,?,86*,21%,4%
O=C(OCCOc1cccc(Cl)c1)c1cc(S(=O)(=O)N2CCOCC2)ccc1F,nt,20%,nt,4%,8%
COc1ccc(Nc2cc(Cl)nc(N)n2)cc1,29*,13%[46.1 µM],36,-7%,-29%[46.1 µM]
N#CC(C#N)=C1C=CC=CN1/C(=C\c1ccccc1)C(=O)c1cccs1,24*,5%,57,7%,7%
Nc1nc(N)nc(-c2cc(Cl)ccc2Cl)n1,4,nt,-8,-12%,nt
